Common to all, as to assay: DAPPL (digital affinity profiling via proximity ligation, sequencing); 10 mM Tris-HCl pH 7.5, 50 mM NaCl, 1 mM DTT, 4% glycerol, room temperature, 30 min; GST-TFs on glutathione beads, 16-mer random dsDNA library, 0.1% formaldehyde crosslink after washing; high values mean tight binding
Details in all cases: protein: recombinant; tags: N-terminal GST; dsDNA, one strand shown

One test addresses T1, ELK1 (Homo sapiens, UniProt P19419 1-428).
T1 sequence: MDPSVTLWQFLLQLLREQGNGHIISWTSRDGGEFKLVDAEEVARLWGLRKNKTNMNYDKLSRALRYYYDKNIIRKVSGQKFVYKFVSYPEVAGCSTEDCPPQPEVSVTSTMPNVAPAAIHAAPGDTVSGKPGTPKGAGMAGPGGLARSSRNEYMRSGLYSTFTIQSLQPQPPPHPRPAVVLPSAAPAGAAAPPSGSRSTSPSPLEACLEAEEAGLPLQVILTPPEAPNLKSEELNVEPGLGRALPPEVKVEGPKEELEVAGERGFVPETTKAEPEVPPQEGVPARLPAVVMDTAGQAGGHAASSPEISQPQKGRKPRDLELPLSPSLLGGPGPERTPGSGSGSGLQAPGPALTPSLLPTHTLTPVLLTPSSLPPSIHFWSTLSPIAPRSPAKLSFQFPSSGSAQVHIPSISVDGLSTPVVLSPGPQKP
Put shortly: (§1)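 GST fusions of human transcription factors were expressed in yeast and captured with glutathione beads. Once given DNA barcodes and pooled alongside a tag-only sample, they were incubated for 30 min at room temperature with 200 nmole of a random double-stranded 16-mer DNA library in Tris/NaCl/DTT/glycerol buffer, then washed, crosslinked (0.1% formaldehyde), proximity-ligated, PCR-amplified and sequenced on an Illumina NextSeq500. The binding signal of each hexamer is its read frequency for a factor divided by its frequency for the tag-only sample.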

For a further test, the target named is T2, GABPA (Homo sapiens, UniProt Q06546 1-454).
T2 sequence: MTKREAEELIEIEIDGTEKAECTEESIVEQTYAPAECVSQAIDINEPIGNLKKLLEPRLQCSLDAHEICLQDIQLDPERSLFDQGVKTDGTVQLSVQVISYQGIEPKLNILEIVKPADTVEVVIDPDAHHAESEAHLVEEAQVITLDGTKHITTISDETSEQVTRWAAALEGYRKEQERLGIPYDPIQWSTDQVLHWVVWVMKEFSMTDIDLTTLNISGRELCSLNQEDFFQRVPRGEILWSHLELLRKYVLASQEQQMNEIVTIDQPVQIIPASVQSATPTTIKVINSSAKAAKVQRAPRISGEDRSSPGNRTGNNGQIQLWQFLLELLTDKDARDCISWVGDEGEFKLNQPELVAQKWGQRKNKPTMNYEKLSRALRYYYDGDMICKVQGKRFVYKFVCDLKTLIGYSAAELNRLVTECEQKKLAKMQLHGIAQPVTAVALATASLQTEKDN
Put shortly:
as §1

The next test addresses T3, ERG (Homo sapiens, UniProt P11308 1-479).
T3 sequence: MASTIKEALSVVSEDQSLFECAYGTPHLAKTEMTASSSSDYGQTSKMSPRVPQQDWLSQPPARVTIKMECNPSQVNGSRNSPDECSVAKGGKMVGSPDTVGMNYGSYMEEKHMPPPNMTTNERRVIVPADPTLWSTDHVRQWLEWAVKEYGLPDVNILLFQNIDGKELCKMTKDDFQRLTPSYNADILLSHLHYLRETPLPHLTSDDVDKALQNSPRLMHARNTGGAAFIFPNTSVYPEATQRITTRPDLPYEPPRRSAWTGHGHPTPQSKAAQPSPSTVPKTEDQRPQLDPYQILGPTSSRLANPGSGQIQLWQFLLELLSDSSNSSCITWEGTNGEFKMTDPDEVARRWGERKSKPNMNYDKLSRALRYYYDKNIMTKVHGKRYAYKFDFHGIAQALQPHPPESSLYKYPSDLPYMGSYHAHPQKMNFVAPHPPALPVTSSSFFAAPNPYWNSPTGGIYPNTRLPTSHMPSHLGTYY
Put shortly: as §1

For a further test, the target named is ELF1 (Homo sapiens, UniProt P32519 1-619). In short, it runs like this:
as §1

The target of another test is SPIB (Homo sapiens, UniProt Q01892 1-262). Put shortly:
as §1

Another test concerns the target T4, FEV (Homo sapiens, UniProt Q99581 1-238).
T4 sequence: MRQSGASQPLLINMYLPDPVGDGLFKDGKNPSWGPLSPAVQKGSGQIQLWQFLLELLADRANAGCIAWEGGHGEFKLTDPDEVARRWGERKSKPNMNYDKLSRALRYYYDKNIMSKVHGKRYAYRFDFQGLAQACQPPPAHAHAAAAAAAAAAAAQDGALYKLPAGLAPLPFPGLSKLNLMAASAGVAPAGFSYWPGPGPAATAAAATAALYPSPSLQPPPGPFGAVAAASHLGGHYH
In short, it runs like this: as §1

The target in a further test is ETV5 (Homo sapiens, UniProt P41161 1-510). In short, it runs like this:
as §1

The next test has as its target ELF4 (Homo sapiens, UniProt Q99607 1-663). In short, it runs like this: as §1
In a further test the target is T5, ELK4 (Homo sapiens, UniProt P28324-2 1-405).
T5 sequence: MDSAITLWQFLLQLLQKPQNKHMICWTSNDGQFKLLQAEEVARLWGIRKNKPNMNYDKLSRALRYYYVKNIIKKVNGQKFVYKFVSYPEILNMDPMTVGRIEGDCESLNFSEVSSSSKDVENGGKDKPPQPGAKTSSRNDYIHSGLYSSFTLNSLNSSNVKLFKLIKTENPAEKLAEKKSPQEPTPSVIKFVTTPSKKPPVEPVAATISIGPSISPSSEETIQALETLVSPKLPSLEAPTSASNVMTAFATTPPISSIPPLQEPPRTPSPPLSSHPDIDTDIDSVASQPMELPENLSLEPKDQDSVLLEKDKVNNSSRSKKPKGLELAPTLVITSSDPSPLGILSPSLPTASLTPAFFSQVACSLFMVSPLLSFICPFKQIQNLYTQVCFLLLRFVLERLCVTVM
In short, it runs like this: as §1

The next test addresses T6, ETV2 (Homo sapiens, UniProt O00321 1-342).
T6 sequence: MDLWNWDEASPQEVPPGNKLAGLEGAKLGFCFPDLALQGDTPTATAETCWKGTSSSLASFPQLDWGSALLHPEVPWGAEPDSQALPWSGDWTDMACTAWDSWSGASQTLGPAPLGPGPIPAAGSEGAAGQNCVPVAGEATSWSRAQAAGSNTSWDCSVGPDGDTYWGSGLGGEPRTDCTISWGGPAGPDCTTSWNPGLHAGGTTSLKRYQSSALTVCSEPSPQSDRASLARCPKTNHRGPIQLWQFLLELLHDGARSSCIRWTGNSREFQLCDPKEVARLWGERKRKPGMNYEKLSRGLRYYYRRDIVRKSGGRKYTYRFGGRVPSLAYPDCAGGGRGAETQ
In short, it runs like this: as §1

Another test deals with T7, ELF3 (Homo sapiens, UniProt P78545 1-371).
T7 sequence: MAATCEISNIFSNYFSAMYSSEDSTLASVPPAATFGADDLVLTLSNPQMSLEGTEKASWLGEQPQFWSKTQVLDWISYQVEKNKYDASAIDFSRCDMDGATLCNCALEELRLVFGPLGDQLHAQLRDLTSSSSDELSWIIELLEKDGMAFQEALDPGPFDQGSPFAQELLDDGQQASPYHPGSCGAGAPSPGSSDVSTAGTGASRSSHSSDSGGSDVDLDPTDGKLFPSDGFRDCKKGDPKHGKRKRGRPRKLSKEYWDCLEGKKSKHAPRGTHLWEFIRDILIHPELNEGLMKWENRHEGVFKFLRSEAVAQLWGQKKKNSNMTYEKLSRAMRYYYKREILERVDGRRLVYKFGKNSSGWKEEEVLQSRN
In short, it runs like this: as §1

The next test deals with ETV1 (Homo sapiens, UniProt P50549 1-477). In short, it runs like this:
as §1

The target in another test is T8, ETV3L (Homo sapiens, UniProt Q6ZN32 1-361).
T8 sequence: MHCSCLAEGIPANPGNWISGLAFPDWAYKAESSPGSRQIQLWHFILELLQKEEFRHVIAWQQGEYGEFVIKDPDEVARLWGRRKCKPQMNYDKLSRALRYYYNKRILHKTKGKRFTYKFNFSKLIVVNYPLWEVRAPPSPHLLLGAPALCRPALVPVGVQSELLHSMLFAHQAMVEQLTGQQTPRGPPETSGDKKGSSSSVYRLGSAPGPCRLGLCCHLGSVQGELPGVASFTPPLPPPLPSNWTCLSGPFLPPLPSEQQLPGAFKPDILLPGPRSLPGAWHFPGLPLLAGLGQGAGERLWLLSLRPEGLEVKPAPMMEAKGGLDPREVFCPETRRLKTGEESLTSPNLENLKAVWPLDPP
Put shortly: as §1

Another test addresses T9, ETS2 (Homo sapiens, UniProt P15036 1-469).
T9 sequence: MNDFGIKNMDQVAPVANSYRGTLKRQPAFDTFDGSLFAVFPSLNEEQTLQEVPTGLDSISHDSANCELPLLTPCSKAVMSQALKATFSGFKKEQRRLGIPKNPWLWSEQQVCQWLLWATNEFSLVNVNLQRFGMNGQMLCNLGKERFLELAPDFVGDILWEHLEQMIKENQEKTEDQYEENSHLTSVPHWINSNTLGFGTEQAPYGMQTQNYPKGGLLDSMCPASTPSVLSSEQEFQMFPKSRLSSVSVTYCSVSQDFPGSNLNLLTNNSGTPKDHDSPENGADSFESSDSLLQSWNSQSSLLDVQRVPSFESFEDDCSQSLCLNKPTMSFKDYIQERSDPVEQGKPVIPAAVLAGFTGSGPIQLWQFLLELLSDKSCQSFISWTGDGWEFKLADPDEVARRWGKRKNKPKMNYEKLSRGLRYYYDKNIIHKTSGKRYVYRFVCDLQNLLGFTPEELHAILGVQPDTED
Put shortly: as §1

In another test the target is T10, SPDEF (Homo sapiens, UniProt O95238 1-335).
T10 sequence: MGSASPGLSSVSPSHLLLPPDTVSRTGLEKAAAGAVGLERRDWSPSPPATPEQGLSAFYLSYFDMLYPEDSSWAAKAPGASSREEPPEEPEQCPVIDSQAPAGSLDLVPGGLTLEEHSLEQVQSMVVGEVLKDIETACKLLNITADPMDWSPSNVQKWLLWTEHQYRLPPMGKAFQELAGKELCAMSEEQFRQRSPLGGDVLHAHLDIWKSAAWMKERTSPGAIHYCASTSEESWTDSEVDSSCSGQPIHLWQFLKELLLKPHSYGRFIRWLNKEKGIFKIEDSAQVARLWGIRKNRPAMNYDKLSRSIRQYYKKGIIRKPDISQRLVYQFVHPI
Put shortly: as §1

The next test has as its target T11, ETV7 (Homo sapiens, UniProt Q9Y603 1-341).
T11 sequence: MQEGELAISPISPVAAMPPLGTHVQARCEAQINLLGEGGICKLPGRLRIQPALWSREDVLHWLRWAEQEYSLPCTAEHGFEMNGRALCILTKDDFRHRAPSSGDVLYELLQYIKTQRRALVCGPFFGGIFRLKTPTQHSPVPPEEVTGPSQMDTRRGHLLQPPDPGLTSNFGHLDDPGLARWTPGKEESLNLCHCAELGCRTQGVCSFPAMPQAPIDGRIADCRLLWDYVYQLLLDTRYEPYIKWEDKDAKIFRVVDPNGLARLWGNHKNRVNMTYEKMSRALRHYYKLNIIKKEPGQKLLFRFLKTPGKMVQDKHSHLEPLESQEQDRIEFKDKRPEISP
Put shortly:
as §1

A further test deals with T12, ETV3 (Homo sapiens, UniProt P41162-2 1-143).
T12 sequence: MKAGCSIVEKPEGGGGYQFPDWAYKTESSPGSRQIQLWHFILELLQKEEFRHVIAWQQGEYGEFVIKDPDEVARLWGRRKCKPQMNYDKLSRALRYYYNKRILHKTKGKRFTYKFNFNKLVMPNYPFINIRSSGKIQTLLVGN
In short, it runs like this: as §1

The target in another test is ETV6 (Homo sapiens, UniProt P41212 1-452). In short, it runs like this:
as §1

Chain of SPIB (Q01892 whole entry): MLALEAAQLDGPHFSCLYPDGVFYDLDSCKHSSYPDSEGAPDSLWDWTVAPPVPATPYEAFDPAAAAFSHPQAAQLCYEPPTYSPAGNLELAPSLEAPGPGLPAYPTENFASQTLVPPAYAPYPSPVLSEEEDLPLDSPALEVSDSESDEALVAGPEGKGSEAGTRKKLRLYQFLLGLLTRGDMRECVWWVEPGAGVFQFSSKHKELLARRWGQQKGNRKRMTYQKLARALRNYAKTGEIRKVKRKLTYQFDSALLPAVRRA
Chain of ELF4 (Q99607 whole entry): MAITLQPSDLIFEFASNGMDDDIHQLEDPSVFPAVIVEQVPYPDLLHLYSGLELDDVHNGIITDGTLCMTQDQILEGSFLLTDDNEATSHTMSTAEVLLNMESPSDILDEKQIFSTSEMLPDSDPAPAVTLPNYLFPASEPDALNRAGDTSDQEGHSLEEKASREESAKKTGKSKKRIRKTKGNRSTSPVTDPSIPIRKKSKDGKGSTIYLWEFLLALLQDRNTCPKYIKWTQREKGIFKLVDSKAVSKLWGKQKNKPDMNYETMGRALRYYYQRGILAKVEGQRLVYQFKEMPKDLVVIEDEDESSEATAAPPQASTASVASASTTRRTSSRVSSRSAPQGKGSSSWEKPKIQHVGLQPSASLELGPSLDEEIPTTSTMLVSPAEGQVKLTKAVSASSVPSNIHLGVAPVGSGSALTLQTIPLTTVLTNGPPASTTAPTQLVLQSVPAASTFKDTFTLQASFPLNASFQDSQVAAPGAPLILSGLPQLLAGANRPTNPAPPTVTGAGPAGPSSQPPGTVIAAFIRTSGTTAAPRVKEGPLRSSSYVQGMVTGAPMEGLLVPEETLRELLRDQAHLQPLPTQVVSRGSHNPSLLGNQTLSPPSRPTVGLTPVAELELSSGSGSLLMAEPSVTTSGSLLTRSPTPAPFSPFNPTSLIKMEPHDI
Chain of ETV1 (P50549 whole entry): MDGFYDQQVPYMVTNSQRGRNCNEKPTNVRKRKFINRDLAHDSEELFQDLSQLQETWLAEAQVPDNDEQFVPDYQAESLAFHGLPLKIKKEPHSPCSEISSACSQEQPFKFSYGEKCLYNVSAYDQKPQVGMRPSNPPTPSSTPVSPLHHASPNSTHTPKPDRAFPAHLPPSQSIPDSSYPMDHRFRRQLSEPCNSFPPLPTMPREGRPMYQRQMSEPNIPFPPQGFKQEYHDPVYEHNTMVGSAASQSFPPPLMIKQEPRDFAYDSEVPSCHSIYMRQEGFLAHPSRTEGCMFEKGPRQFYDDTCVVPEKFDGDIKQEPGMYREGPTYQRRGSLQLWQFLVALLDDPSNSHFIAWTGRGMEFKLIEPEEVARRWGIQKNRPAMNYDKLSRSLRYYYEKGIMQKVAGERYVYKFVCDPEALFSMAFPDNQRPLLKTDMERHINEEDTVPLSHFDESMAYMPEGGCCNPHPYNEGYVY
Chain of ETV5 (P41161 whole entry): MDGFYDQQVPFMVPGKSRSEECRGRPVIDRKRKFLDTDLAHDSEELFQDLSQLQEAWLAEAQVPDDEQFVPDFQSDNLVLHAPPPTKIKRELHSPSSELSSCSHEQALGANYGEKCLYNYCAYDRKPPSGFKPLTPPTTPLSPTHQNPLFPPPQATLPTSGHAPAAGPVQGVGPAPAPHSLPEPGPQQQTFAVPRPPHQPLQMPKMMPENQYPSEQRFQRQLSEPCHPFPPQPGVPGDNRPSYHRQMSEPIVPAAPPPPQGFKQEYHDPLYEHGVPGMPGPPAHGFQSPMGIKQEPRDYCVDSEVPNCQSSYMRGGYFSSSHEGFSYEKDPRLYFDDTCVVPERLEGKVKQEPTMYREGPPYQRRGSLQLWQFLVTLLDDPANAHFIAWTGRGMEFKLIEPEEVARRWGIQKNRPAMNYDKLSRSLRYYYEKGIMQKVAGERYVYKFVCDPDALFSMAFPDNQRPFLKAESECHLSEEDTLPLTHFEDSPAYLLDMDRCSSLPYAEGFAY
Chain of ETV6 (P41212 whole entry): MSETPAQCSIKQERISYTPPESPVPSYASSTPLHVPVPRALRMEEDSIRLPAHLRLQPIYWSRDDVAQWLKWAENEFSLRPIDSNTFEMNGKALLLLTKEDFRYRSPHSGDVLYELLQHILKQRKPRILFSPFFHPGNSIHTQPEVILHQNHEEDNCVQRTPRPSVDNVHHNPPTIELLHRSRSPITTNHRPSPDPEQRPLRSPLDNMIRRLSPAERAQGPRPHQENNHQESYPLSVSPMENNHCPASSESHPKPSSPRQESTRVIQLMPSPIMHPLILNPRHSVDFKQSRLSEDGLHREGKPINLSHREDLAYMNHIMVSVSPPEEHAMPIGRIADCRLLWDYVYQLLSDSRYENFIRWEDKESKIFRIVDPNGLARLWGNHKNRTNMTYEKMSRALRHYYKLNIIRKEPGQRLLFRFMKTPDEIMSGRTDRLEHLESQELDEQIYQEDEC
Chain of ELF1 (P32519 whole entry): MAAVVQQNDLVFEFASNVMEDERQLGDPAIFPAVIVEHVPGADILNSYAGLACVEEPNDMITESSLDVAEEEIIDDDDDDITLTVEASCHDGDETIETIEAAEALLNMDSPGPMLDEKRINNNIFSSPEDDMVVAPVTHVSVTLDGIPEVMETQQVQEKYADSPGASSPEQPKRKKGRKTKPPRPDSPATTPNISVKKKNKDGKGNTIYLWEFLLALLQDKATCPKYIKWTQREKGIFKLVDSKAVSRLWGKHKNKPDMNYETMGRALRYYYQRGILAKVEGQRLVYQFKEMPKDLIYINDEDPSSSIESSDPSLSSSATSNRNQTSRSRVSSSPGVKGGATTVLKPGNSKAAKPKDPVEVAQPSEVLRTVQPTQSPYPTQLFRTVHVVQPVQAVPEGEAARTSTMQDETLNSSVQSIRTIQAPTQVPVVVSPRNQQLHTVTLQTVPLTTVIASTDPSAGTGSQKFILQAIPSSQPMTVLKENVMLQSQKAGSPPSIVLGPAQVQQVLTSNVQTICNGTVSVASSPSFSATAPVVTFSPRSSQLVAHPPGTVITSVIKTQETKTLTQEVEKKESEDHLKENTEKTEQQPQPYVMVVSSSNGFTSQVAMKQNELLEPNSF

GGTATC: the binding signal with ELK1 was 1.07 fold enrichment (6-mer frequency, TF over GST control); in the test with GABPA, 1.06 fold enrichment (6-mer frequency, TF over GST control); in the test with ERG, 1.07 fold enrichment (6-mer frequency, TF over GST control); with ELF1 it was 1.09 fold enrichment (6-mer frequency, TF over GST control); with SPIB, 1.04 fold enrichment (6-mer frequency, TF over GST control); with FEV, 1.06 fold enrichment (6-mer frequency, TF over GST control). In addition, the binding signal in the test with ETV5 is 1.06 fold enrichment (6-mer frequency, TF over GST control); in the test with ELF4 it was 1.08 fold enrichment (6-mer frequency, TF over GST control); with ELK4, 1.13 fold enrichment (6-mer frequency, TF over GST control); in the test with ETV2, 1.23 fold enrichment (6-mer frequency, TF over GST control); with ELF3 it was 1.23 fold enrichment (6-mer frequency, TF over GST control); with ETV1, 1.1 fold enrichment (6-mer frequency, TF over GST control). Besides, the binding signal with ETV3L was 1.02 fold enrichment (6-mer frequency, TF over GST control); with ETS2, 1.01 fold enrichment (6-mer frequency, TF over GST control); with SPDEF, 1.33 fold enrichment (6-mer frequency, TF over GST control); in the test with ETV7 it was 1.06 fold enrichment (6-mer frequency, TF over GST control); with ETV3 it was 1.04 fold enrichment (6-mer frequency, TF over GST control); with ETV6, 1.03 fold enrichment (6-mer frequency, TF over GST control).
